Most compounds without a hit are left out; they make up all but 4.3% or so of the library.
esBAF inh – inhibitors of esBAF chromatin remodeling in mouse ES cells. reporter increase, % at 12.5 µM. AID 602393. Bmi1-luciferase knock-in reporter, 24 h; 100% = twice the neutral-well signal. hit rate 2% among 350,000; in the data active means activation above about 40%; inconclusive means no clear call, values can overlap the other calls;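 further: 0% = median of the plate's neutral control wells and 100% = double that signal; a rise in the Bmi1 reporter signal indicates esBAF inhibition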
MITF act – increases MITF-driven TRPM1 promoter luciferase signal; activation, % at 12.5 µM; hit rate 0.75% among 300,000; SK-MEL-5 TRPM1-promoter luciferase, 24 h; % of positive control, neutral wells = 0; AID 588334;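 active means mean activation of at least 80% with every replicate also reaching 80%; inconclusive means mean reaches 80% but some replicate falls short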;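 further: 0% = neutral control wells and 100% = parthenolide positive control wells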
MLL AF4-AF9 inh – blocks AF4 peptide binding to human AF9. P42568. hit rate 0.47% among 350,000. inhibition, % at 10 µM. AlphaScreen, biotin-AF4 peptide binding to FLAG-AF9;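 active means every replicate reaching a set inhibition limit, whatever the replicate mean, cut at about 25% in these data; inconclusive means mean inhibition reaches that limit but some replicates miss it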;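 further: 0% = plate neutral control median and 100% = total signal loss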
Target sequence (P42568 whole entry, looked up): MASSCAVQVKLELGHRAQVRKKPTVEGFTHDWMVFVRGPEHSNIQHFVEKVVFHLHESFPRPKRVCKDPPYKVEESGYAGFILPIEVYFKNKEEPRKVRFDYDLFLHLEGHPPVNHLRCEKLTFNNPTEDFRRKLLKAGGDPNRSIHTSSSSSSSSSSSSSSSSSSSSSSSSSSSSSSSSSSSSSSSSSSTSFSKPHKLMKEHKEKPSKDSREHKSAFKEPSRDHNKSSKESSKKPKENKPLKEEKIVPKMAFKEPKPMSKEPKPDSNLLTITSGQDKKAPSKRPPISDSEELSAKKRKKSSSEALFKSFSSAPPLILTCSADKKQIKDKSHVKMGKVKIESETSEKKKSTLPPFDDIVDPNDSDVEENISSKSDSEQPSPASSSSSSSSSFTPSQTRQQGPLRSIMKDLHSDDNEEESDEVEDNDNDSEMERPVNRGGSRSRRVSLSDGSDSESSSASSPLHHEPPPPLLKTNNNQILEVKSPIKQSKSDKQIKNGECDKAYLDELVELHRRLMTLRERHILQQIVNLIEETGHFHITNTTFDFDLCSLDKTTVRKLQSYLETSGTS
Wnt bcat act – Wnt/beta-catenin pathway activation; Wnt/beta-catenin reporter cell assay, activator, plate reader; activation, % at 9.35 µM; hit rate 1.2% among 300,000; in the data active means activation above about 30%, passing the limit was not always enough; inconclusive means no clear call, values can overlap the other calls;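 further: 0% = neutral control wells and 100% = positive control wells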
FGF22 binding – FGF22 (human) thermal shift binding; Q9HCT0; hit rate 1.5% among 340,000; activity (Tm shift, normalised), % at 9.99 µM; recombinant FGF22 thermal shift, SYPRO orange fluorescence; percent of sucrose octasulfate shift, DMSO zero;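 active means mean Tm shift, scaled 0 neutral to 100 positive control, at about 1.3% or above, every replicate too, limit read from the data; inconclusive means no clear call, values can overlap the other calls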
SMARCA2 act – increases SMARCA2 function in MMTV reporter cells. MG213 cells, MMTV-luciferase reporter, dexamethasone, overnight. activation, % at 9.1 µM. hit rate 1% among 370,000; in the data active means activation above about 7.8%;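 further: 0% = vehicle wells and 100% = reference activator wells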
Starred values were filed as active, the others as inactive; ? = inconclusive; · = no result given.

SMILES	esBAF inh	MITF act	MLL AF4-AF9 inh	Wnt bcat act	FGF22 binding	SMARCA2 act
Cc1ccccc1C1=NC(c2ccc(F)cc2F)ON1 (stereo not drawn)	48*	61	·	·	·	0
COC(=O)[C@]12C[C@H](CC(=O)NCCC(C)C)C(=O)N(Cc3ccco3)C1=C[C@H](COCc1ccccc1)O[C@@H]2C	·	·	·	·	·	-4
Cc1ccc(N2CN(Cc3ccco3)CNC2=S)cc1	·	-4	-1	36*	0	-2
COc1ccc(CC(=O)OCC(=O)Nc2cc(S(=O)(=O)N3CCOCC3)ccc2N2CCCC2)cc1	·	10	-1	0	43*	-7
Cc1ccn2cc(C(=O)Nc3ccc4c(c3)OCCO4)nc2c1	37	36	·	24	·	-1
CN1CCN(C(=O)c2cc3c(c(-c4cccc(-c5cccc(C(=O)N(C)C)c5)c4)n2)[C@@H](CCO)N([S@](=O)C(C)(C)C)C3)CC1	-3	·	-5	·	0	·
COc1ccc(NC(=O)Nc2ccc3c(c2)C(=O)N([C@@H](C)CO)C[C@@H](C)[C@@H](CN(C)C(=O)Nc2c(C)noc2C)OCCCC[C@@H](C)O3)cc1	-1	·	1	·	0	·
COc1ccc(-c2cc3ccc(OCC(C)=O)cc3oc2=O)cc1	18	64	-5	34*	0	5
C[C@@H]1CN([C@@H](C)CO)C(=O)c2cccc(NC(=O)Nc3ccccc3)c2O[C@H]1CN(C)S(C)(=O)=O	2	·	-3	·	0	·
C[C@H](CO)N1C[C@H](C)[C@@H](CN(C)S(=O)(=O)c2ccc(F)cc2)Oc2ccc(NC(=O)Nc3ccc(F)cc3)cc2C1=O	0	·	1	·	0	·
C[C@H]1CN([C@@H](C)CO)S(=O)(=O)c2ccc(C3=CCCCC3)cc2O[C@H]1CN(C)C(=O)Nc1ccc2c(c1)OCO2	12	·	12	·	1	·
COc1cccc([C@@H]2NC(=O)C/C=C/[C@H](C)[C@H](c3cccc(OC)c3)NC(=O)C/C=C/[C@@H]2C)c1	·	·	·	·	·	-2
O=C(Nc1ccc2c(c1)OCO2)c1noc2c1CCCC2	-3	8	1	38*	0	1
Cc1ccc(Cc2c(-c3ccc(Br)cc3)nc3ccc(Cl)cn23)cc1	23	·	2	14	0	2
Cc1ccc(SCCC(=O)Nc2ccccc2Br)cc1	22	37	-1	5	43*	3
S=C(NCCCN1CCOCC1)N1CCN(c2nc(-c3ccccc3)cs2)CC1	1	-3	15	-4	42	-1
CCOC(=O)c1c(C)[nH]c(N=Nc2ccccc2Cl)c1C	64*	65	8	46*	·	0
Cc1ccc(NC(=O)COc2ccc3c(c2)CCC3)nc1	17	94*	0	?	0	3
C[C@H]1CN([C@@H](C)CO)C(=O)c2ccccc2-c2ccccc2CO[C@@H]1CN(C)C(=O)Oc1ccccc1	1	·	-3	·	0	·
C[C@H](CO)N1C[C@H](C)[C@H](CN(C)Cc2ccc(C(=O)O)cc2)Oc2ccc(NC(=O)CCN3CCOCC3)cc2C1=O	-1	·	-3	·	0	·
COc1ccc(-n2cc3ccc([N+](=O)[O-])cc3n2)cc1	·	23	3	41*	0	1
C[C@H]1CN([C@@H](C)CO)C(=O)c2cc(-c3ccccc3)cnc2O[C@H]1CN(C)C(=O)Nc1ccccc1	-8	·	·	·	0	·
COc1ccc(CNC(=O)c2ccc(S(=O)(=O)N3CCOCC3)cc2)cc1	·	-2	-6	-2	78*	4
CN=C(c1ccc(C)cc1)n1c(=S)nc(-c2ccc(C)cc2)n(C)c1=S	83*	2	-3	55*	0	0
Cc1cc(C)n2cc(CSc3nncn3C)nc2n1	·	5	-5	-1	43*	-3
SMILES	esBAF inh	MITF act	MLL AF4-AF9 inh	Wnt bcat act	FGF22 binding	SMARCA2 act
CSc1nsc(SCC(=O)Nc2ccc(NC(C)=O)cc2)n1	12	13	0	2	0	-1
O=C(C[C@@H]1C=C[C@H](NC(=O)C2CC2)[C@H](CO)O1)NCC1CC1	-6	·	-1	·	0	·
CCn1c(SCC(=O)N2CCCC2)nc2ccccc21	·	-2	-1	1	44*	1
c1nc(C2CCCCC2)cc2cc3c(cc12)OCO3	51*	65	1	5	0	2
O=Cc1c[nH]c2ccc(OCc3ccccc3)cc12	9	17	1	6	0	1
CC(=O)c1ccc(OCc2cc(C(=O)N3CCN(c4ccccc4)CC3C)no2)cc1 (stereo not drawn)	110*	73	2	28	0	2
O=C(c1ccc(F)cc1)N1CCC(c2ccccc2)C1 (stereo not drawn)	33	·	0	34*	0	2
CC(C)c1ccc2c(c1)C1(NN=C(c3ccccc3)S1)C(=O)N2 (stereo not drawn)	87*	-43	·	12	·	1
COc1ccc(CCNC(=O)C2CC(c3ccccc3[N+](=O)[O-])=NO2)cc1 (stereo not drawn)	45*	56	4	29	0	5

Assay outcomes as filed in PubChem BioAssay.
